Assay results from the supplement of paper PMC6555819.

Columns and labels:
Experiment in all cases: PBM binding z-score (relative to random genomic background probes); higher = stronger binding; sequences stand for … in GC…GCGATTGACAGCGTAGAATGAAGG
[1] = tested on: FXR:RXRa (NR concentration 270 nM, RXRa partner concentration 90 nM)
In short: (§1)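 For binding z-scores, the reference was random background probes on custom Agilent 4×180K protein-binding microarrays. These arrays were incubated 1 h with ligand-free nuclear receptor dimers in PBS pH 7.4, 2% milk, 0.02% Triton X-100, 1 mM DTT, 0.2 mg/mL BSA and 0.4 mg/ml salmon testes DNA. Fluorescence was scanned after antibody detection of each partner (one per run) and regression-normalized.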

[2] = tested on: LXRa:RXRa (NR concentration 270 nM, RXRa partner concentration 90 nM)
In short: as §1

[3] = tested on: LXRa homodimer (NR concentration 270 nM)
In short: as §1

[4] = tested on: LXRb homodimer (NR concentration 270 nM)
In short: as §1

[5] = tested on: PPARa:RXRa (NR concentration 270 nM, RXRa partner concentration 90 nM)
In short: as §1

[6] = tested on: PPARg:RXRa (NR concentration 180 nM, RXRa partner concentration 90 nM)
In short: as §1

[7] = tested on: PPARg:RXRa 270nM:90nM, anti-RXR (NR concentration 270 nM, RXRa partner concentration 90 nM)
In short: as §1

[8] = tested on: PPARg:RXRa 30nM:10nM, anti-RXR (NR concentration 30 nM, RXRa partner concentration 10 nM)
In short: as §1

[9] = tested on: PPARg:RXRa 90nM:30nM, anti-RXR (NR concentration 90 nM, RXRa partner concentration 30 nM)
In short: as §1

[10] = tested on: PPARg:RXRa DBDmut IVT, anti-RXR (DBD mutation: RXRa K156A/R161A, NR concentration 270 nM, RXRa partner concentration 90 nM)
In short: as §1

[11] = tested on: PPARg:RXRa IVT, anti-PPARg (NR concentration 270 nM, RXRa partner concentration 90 nM)
In short: as §1

[12] = tested on: PPARg DBDmut:RXRa IVT, anti-PPARg (DBD mutation: PPARg1 K132A/R137A, NR concentration 270 nM, RXRa partner concentration 90 nM)
In short: as §1

[13] = tested on: PPARg DBDmut IVT, anti-PPARg (DBD mutation: PPARg1 K132A/R137A, NR concentration 270 nM)
In short: as §1

[14] = tested on: PPARg homodimer (NR concentration 180 nM)
In short: as §1

[15] = tested on: PXR:RXRa (NR concentration 270 nM, RXRa partner concentration 90 nM)
In short: as §1

[16] = tested on: PXR homodimer (NR concentration 270 nM)
In short: as §1

[17] = tested on: RARa:RXR (NR concentration 270 nM, RXRa partner concentration 90 nM)
In short: as §1

[18] = tested on: RARa homodimer (NR concentration 270 nM)
In short: as §1

[19] = tested on: RARb:RXRa (NR concentration 270 nM, RXRa partner concentration 90 nM)
In short: as §1

Sequence | PBM binding z-score [1] | PBM binding z-score [2] | PBM binding z-score [3] | PBM binding z-score [4] | PBM binding z-score [5] | PBM binding z-score [6] | PBM binding z-score [7] | PBM binding z-score [8] | PBM binding z-score [9] | PBM binding z-score [10] | PBM binding z-score [11] | PBM binding z-score [12] | PBM binding z-score [13] | PBM binding z-score [14] | PBM binding z-score [15] | PBM binding z-score [16] | PBM binding z-score [17] | PBM binding z-score [18] | PBM binding z-score [19]
CACACTAGGTCAAAGGTCAAAGTCGAGCCAACCA | 8.41 | 7.68 | 6.65 | 3.73 | 7.75 | 13.9 | 11.2 | 14 | 14 | 8.09 | 8.84 | 5.62 | 4.09 | 7.33 | 7.4 | 2.74 | 9.26 | 4.38 | 5.87
CCTAGTGGGTCAGGAGGTCACACACCGGATATGA | 4.27 | 4.06 | 1.62 | 0.0765 | 5.31 | 7.91 | 6.77 | 4.29 | 6.31 | 5.23 | 7.22 | 0.727 | 0.445 | 3.37 | 4.62 | 0.774 | 5.66 | 1.06 | 4.42
AGTCAAAGTTCATCAAGGTAACGTAAGATATGCT | 6.08 | 5.78 | 4.24 | 1.31 | 4.64 | 6.46 | 6.38 | 3.52 | 5.75 | 0.277 | 3.34 | 1.59 | 1.26 | 3.05 | 5.4 | 9.31 | 4.3 | 2.24 | 4.9
CCTACTGGGCCATTCAGAGGTCATCGATCATATG | 2.91 | 4.22 | 6.05 | 0.293 | 4.19 | 2.51 | 3.01 | 1.49 | 2.37 | 4.55 | 4.6 | 1.41 | -0.27 | 5.67 | 5.11 | 2.18 | 5.25 | 1.9 | 3.29
CGTCAAAGTTCATGGTAACGTAACAGAAAGCAGC | 6.57 | 5.67 | 3.17 | 1.2 | 4.95 | 5.02 | 5.36 | 2.39 | 4.08 | 0.9 | 2.06 | 1.17 | 1.03 | 3.91 | 4.52 | 2.84 | 3.68 | 1.6 | 5
ACTAGTTGGTCAGCTGGGGTCACACACAATTCGG | 3.81 | 3.01 | 0.525 | 0.369 | 4.47 | 2.37 | 3.06 | 0.707 | 2.36 | 1.23 | 2.46 | 0.596 | -0.0449 | 2.5 | 5.82 | 1.23 | 6.17 | 0.784 | 3.33
TTACCAAGGTGAACTGAGGTCGTTGATCCAACTC | 3.33 | 4.31 | 1.34 | -0.359 | 3.46 | 2.14 | 2.3 | 0.857 | 1.7 | 2.89 | 3.47 | 0.972 | 0.996 | 1.32 | 6.12 | 1.94 | 3.7 | -0.75 | 2.43
CCTAGTTGGTCAGGGGGTCACACACCGGATATGA | 4.51 | 4.01 | 1.32 | 7.75 | 5.36 | 5.04 | 5.76 | 2.89 | 4.92 | 1.2 | 4.57 | 2.8 | 4.19 | 3.05 | 5.01 | 1.49 | 5.48 | 1.61 | 3.74
AGTCGGAGGACAAAGGTCAGAGCTACGCCAGTGA | 3.97 | 4.34 | 1.6 | 0.26 | 5.01 | 7.55 | 7.07 | 5.94 | 7.56 | 0.569 | 3.68 | 0.374 | -0.0334 | 3.93 | 3.98 | 0.166 | 5.06 | 1.59 | 4.31
